Consider 35 compounds from PubChem BioAssay.

Test system in one experiment: not listed separately
Description: small-molecule microarray binders of probe aLefty2, primary screen, biochemical, biotinylated probe, 635/667 nm fluorescence (AID 1094).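 Note: score merges spot fluorescence near 667 nm with spot signal-to-noise ratio.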 The conditions noted are these: higher = more signal.
For `O=C1O[C@H](c2ccccc2)[C@H](c2ccccc2)N2[C@H]1[C@@H](C(=O)O)[C@]1(C(=O)Nc3ccc(C#CCCO)cc31)[C@H]2c1ccccc1OCCO`, the composite z-score is -0.13.
Regarding `COC(=O)[C@@]1(Cc2ccc(F)cc2)[C@H]2c3cc(C(=O)N4CCCC4)n(CCc4c[nH]c5ccccc45)c3C[C@H]2CN1C(=O)c1ccccc1`, the composite z-score stood at 0.323.
For the compound `[N-]=[N+]=Nc1ccccc1C[C@]1(C(=O)N2CCOCC2)COC(c2ccc(OCCCO)cc2)=N1`, the composite z-score was 0.0446.
Same read-out and setting: as for `C=CCN1C(=O)[C@]2(CCC(=O)OC(C)(C)C)N=C(c3ccc(OCCCO)cc3)O[C@@H]2c2ccccc21`, the figure is 0.128; as for `O=C1OCCC=C[C@H]2OC34C=CCN(Cn5nnc6ccccc65)C(=O)[C@H]3N(CCCO)C(=O)[C@@H]4C12` (stereo partly drawn), -0.209; as for `COCCOC(=O)N1C(=O)[C@@]2(c3ccccc31)[C@H](c1ccc(O)cc1)N1[C@H](c3ccccc3)[C@H](c3ccccc3)OC(=O)[C@H]1[C@@H]2C(=O)N1CCN(c2ncccn2)CC1`, 0.0669.
The same measure, in the same setting: next, `Cc1ccc(S[C@]2(C(=O)NCC(F)(F)F)CC(=O)N(Cc3cc(C(F)(F)F)cc(C(F)(F)F)c3)[C@@H]2c2ccc(CO)cc2I)cc1`: -0.054.
Compound `C#CCN([C@@H](Cc1ccccc1)C(=O)OC)[C@@H](/C=C/C1CC1)[C@H](O)Cc1ccccc1` displayed a composite z-score of -0.0051.
Still for that read-out and setting: as for `CC(C)C(CO)N1C(=O)[C@@H]2[C@H]3C(=O)OCC=C[C@H]3OC23C=CCN(c2ccc(Cl)cc2)C(=O)[C@@H]13` (stereo partly drawn), the figure is -0.246.
On the same count and under the same terms, as for `COC(=O)[C@@]1(Cc2ccc(F)cc2)[C@H]2c3cc(C(=O)N4CCCC4)n(Cc4ccc(C)c(F)c4F)c3C[C@H]2CN1C(=O)c1ccccc1`, the figure is 0.136; as for `COc1ccccc1CN1C(=O)c2ccccc2[C@](Cc2ccccc2I)(C(=O)O)[C@@H]1c1ccc(CO)cc1`, -0.0031.
Still for that read-out and setting: as for `COc1ccc([C@H]2OC[C@@H]3C[C@H](Cc4ccccc4)C(=O)N32)cc1`, the figure is -0.155; as for `COCCOC(=O)N1C(=O)[C@@]2(c3cc(C#CC4(O)CCCCCC4)ccc31)[C@H](c1ccc(O)cc1)N1[C@H](c3ccccc3)[C@H](c3ccccc3)OC(=O)[C@H]1[C@@H]2C(=O)N1CCN(c2ncccn2)CC1`, -0.0282; as for `CCCC1(C(=O)OC)C=C2C(=C(C)C(=O)C2C)CN1` (stereo not drawn), 0.0932.
For `COc1cc(NN2C(C(O)c3ccco3)C=CC3C(=O)N(C)C(=O)C32)cc(OC)c1OC` (stereo not drawn), the composite z-score was 0.413.
The same measure, in the same setting: next, `CCCNC(=O)[C@@H]1c2ccccc2C(=O)N(Cc2ccc(OC(F)(F)F)cc2)[C@H]1c1ccc(CO)cc1`: 0.0286; `C=CC[C@@H](OC(=O)Nc1ccc(OC)cc1)c1ccc(O)c(F)c1`: -0.146.
For the compound `CCCC[C@@H](O)C1=C(COC)C[C@H]2C(=O)N(Cc3ccccc3)C(=O)[C@H]2[C@H]1CO`, the composite z-score was -0.241.
Same read-out and setting: next, `CC(C)NC(=O)[C@@]1(c2ccc([N+](=O)[O-])cc2)CC(=O)N(C2CCCCC2)[C@@H]1c1ccc(CO)cc1`: -0.271; `CC1CC/C=C\[C@H]2OC34C=CCN(c5ccc(Cl)cc5)C(=O)[C@H]3N(C(C)CO)C(=O)[C@]4(C)C2C(=O)O1` (stereo partly drawn): -0.0099; `COc1cc2c(cc1O)C(C1CC1)N(Cc1cccc(OC(F)(F)F)c1)CC2` (stereo not drawn): -0.0575.
Same read-out and setting: next, `CC(c1ccccc1)C(O)C1C=CC2C(=O)N(C)C(=O)C2N1Nc1ccccc1` (stereo not drawn): 0.445.
On the same count and under the same terms, next, `CCOC(=O)C1=CC[C@@H](c2ccccc2F)N(S(=O)(=O)c2ccc(C)cc2)[C@H]1c1ccccc1`: -0.0551.

A further experiment deals with Noggin (protein binding on small-molecule microarray). Description: Noggin binders on small-molecule microarray, primary screen, biochemical, 635/667 nm fluorescence (AID 1095).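 Note: score merges 667 nm feature fluorescence with signal to noise over triplicate slides.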 The note with it: 635 nm fluorescence, higher = more signal.
With `CC1CC/C=C\[C@H]2OC34C=CCN(C(C)(C)C)C(=O)[C@H]3N(CCCCCO)C(=O)[C@@H]4C2C(=O)O1` (stereo partly drawn), the composite z-score was -0.673.
Still for that read-out and setting: next, `COc1cc(NN2C(C(O)c3cc(OC)c(OC)c(OC)c3)C=CC3C(=O)N(C)C(=O)C32)cc(OC)c1OC` (stereo not drawn): -0.112; `[N-]=[N+]=NCc1ccccc1[C@H]1OC(c2ccc(OCCCO)cc2)=N[C@@]1(Cc1ccccc1N=[N+]=[N-])C(=O)NCC(O)CO` (stereo partly drawn): 0.0758; `C=C(COC)/C(=C/C[C@H](OC(=O)c1ccncc1)c1ccccc1OCCO)c1cc(C(=O)OC)ccc1OC`: 1.23.
On the same count and under the same terms, as for `CC(C)=C1C(=O)C(c2ccccc2)=C2CN3C(=O)N(CCc4ccccc4)C(=O)[C@]3(Cc3ccc(C(F)(F)F)cc3)[C@H]21`, the figure is -1.08; as for `NCCCCCCNC(=O)[C@@H]1C[C@@H]2C(=O)N[C@@H](CCCCN)C(=O)N2[C@@H]1c1ccc(O)cc1`, 0.367.
Still for that read-out and setting: next, `CC(C)[Si](C#CCCCC#N)(O[C@H](c1ccccc1)c1cn(Cc2ccccc2)nn1)C(C)C`: 0.509; `CC(C)c1ccc(NN2C(C(O)c3ccc(C#N)cc3)C=CC3C(=O)N(c4ccccc4)C(=O)C32)cc1` (stereo not drawn): -0.144.
Compound `COC(=O)[C@]1(CCS(=O)(=O)c2ccccc2)N=C(c2ccc(OCCCO)cc2)O[C@@H]1c1ccccc1N=[N+]=[N-]` returned a composite z-score of 1.22.
With `C=C[C@H](C)[C@H](OC(=O)Nc1ccc(SC)cc1)c1ccc(OCCO)cc1`, the composite z-score is 0.415.
The same measure, in the same setting: next, `Cc1ccc(S[C@]2(C(=O)NCC(F)(F)F)CC(=O)N(Cc3cc(C(F)(F)F)cc(C(F)(F)F)c3)[C@@H]2c2ccc(CO)cc2)cc1`: -0.556.
The same measure, in the same setting: as for `O=C1OCCC=C[C@H]2OC34C=CCN(c5ccc6ccccc6c5)C(=O)[C@H]3N(CCCO)C(=O)[C@@H]4C12` (stereo partly drawn), the figure is -2.16; as for `O=C1O[C@H](c2ccccc2)[C@H](c2ccccc2)N2[C@H]1[C@@H](C(=O)O)[C@]1(C(=O)Nc3ccc(C#CCCO)cc31)[C@H]2c1ccccc1OCCO`, 0.55; as for `COC(=O)[C@@]1(Cc2ccc(F)cc2)[C@H]2c3cc(C(=O)N4CCCC4)n(CCc4c[nH]c5ccccc45)c3C[C@H]2CN1C(=O)c1ccccc1`, 0.462.
The same measure, in the same setting: next, `[N-]=[N+]=Nc1ccccc1C[C@]1(C(=O)N2CCOCC2)COC(c2ccc(OCCCO)cc2)=N1`: 0.182.
`C=CCN1C(=O)[C@]2(CCC(=O)OC(C)(C)C)N=C(c3ccc(OCCCO)cc3)O[C@@H]2c2ccccc21` returned a composite z-score of 0.501.
On the same count and under the same terms, as for `O=C1OCCC=C[C@H]2OC34C=CCN(Cn5nnc6ccccc65)C(=O)[C@H]3N(CCCO)C(=O)[C@@H]4C12` (stereo partly drawn), the figure is -0.677; as for `COCCOC(=O)N1C(=O)[C@@]2(c3ccccc31)[C@H](c1ccc(O)cc1)N1[C@H](c3ccccc3)[C@H](c3ccccc3)OC(=O)[C@H]1[C@@H]2C(=O)N1CCN(c2ncccn2)CC1`, 1.13; as for `Cc1ccc(S[C@]2(C(=O)NCC(F)(F)F)CC(=O)N(Cc3cc(C(F)(F)F)cc(C(F)(F)F)c3)[C@@H]2c2ccc(CO)cc2I)cc1`, -0.716.
Same read-out and setting: as for `C#CCN([C@@H](Cc1ccccc1)C(=O)OC)[C@@H](/C=C/C1CC1)[C@H](O)Cc1ccccc1`, the figure is 0.0503.
Same read-out and setting: next, `CC(C)C(CO)N1C(=O)[C@@H]2[C@H]3C(=O)OCC=C[C@H]3OC23C=CCN(c2ccc(Cl)cc2)C(=O)[C@@H]13` (stereo partly drawn): -1.16; `COC(=O)[C@@]1(Cc2ccc(F)cc2)[C@H]2c3cc(C(=O)N4CCCC4)n(Cc4ccc(C)c(F)c4F)c3C[C@H]2CN1C(=O)c1ccccc1`: -0.849.
Take `COc1ccccc1CN1C(=O)c2ccccc2[C@](Cc2ccccc2I)(C(=O)O)[C@@H]1c1ccc(CO)cc1`: the composite z-score turned out to be 0.653.
Same read-out and setting: next, `COc1ccc([C@H]2OC[C@@H]3C[C@H](Cc4ccccc4)C(=O)N32)cc1`: 0.614; `COCCOC(=O)N1C(=O)[C@@]2(c3cc(C#CC4(O)CCCCCC4)ccc31)[C@H](c1ccc(O)cc1)N1[C@H](c3ccccc3)[C@H](c3ccccc3)OC(=O)[C@H]1[C@@H]2C(=O)N1CCN(c2ncccn2)CC1`: 0.0969.
On the same count and under the same terms, next, `CCCC1(C(=O)OC)C=C2C(=C(C)C(=O)C2C)CN1` (stereo not drawn): -0.0743; `COc1cc(NN2C(C(O)c3ccco3)C=CC3C(=O)N(C)C(=O)C32)cc(OC)c1OC` (stereo not drawn): 0.382.
Still for that read-out and setting: next, `CCCNC(=O)[C@@H]1c2ccccc2C(=O)N(Cc2ccc(OC(F)(F)F)cc2)[C@H]1c1ccc(CO)cc1`: -0.0211.
Consider `C=CC[C@@H](OC(=O)Nc1ccc(OC)cc1)c1ccc(O)c(F)c1`, for which the composite z-score was -0.488.
Compound `CCCC[C@@H](O)C1=C(COC)C[C@H]2C(=O)N(Cc3ccccc3)C(=O)[C@H]2[C@H]1CO` had a composite z-score of 1.18.
Same read-out and setting: as for `CC(C)NC(=O)[C@@]1(c2ccc([N+](=O)[O-])cc2)CC(=O)N(C2CCCCC2)[C@@H]1c1ccc(CO)cc1`, the figure is 1.77.
Still for that read-out and setting: as for `CC1CC/C=C\[C@H]2OC34C=CCN(c5ccc(Cl)cc5)C(=O)[C@H]3N(C(C)CO)C(=O)[C@]4(C)C2C(=O)O1` (stereo partly drawn), the figure is -0.603; as for `COc1cc2c(cc1O)C(C1CC1)N(Cc1cccc(OC(F)(F)F)c1)CC2` (stereo not drawn), -0.242; as for `CC(c1ccccc1)C(O)C1C=CC2C(=O)N(C)C(=O)C2N1Nc1ccccc1` (stereo not drawn), -0.194.
On the same count and under the same terms, as for `CCOC(=O)C1=CC[C@@H](c2ccccc2F)N(S(=O)(=O)c2ccc(C)cc2)[C@H]1c1ccccc1`, the figure is 0.63.
